T1: MYL6 4-151 EF-hand_6 (domain begin residue: 4, domain end residue: 151), P60660
T1 chain: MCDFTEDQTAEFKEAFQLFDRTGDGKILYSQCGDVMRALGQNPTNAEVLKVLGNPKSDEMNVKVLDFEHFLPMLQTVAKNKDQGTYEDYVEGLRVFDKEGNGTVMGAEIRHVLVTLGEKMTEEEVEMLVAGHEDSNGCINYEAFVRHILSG

T2: MDM4 26-106 SWIB (domain begin residue: 26, domain end residue: 106), O15151
T2 chain: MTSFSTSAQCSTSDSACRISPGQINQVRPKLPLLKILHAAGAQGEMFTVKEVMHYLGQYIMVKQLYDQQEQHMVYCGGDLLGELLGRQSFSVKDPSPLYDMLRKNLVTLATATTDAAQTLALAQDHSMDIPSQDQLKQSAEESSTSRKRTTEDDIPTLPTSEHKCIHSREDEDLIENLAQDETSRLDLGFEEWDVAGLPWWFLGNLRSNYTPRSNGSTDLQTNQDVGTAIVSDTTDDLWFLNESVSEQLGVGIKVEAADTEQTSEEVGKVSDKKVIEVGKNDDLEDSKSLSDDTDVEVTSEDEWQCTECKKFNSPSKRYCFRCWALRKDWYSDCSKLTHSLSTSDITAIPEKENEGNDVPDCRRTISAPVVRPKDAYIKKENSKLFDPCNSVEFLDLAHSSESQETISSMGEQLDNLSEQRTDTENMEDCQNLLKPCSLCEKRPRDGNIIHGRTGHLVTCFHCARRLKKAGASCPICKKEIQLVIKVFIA

T3: NFKBIA 70-282 EF-hand_6 (domain begin residue: 70, domain end residue: 282), P25963
T3 chain: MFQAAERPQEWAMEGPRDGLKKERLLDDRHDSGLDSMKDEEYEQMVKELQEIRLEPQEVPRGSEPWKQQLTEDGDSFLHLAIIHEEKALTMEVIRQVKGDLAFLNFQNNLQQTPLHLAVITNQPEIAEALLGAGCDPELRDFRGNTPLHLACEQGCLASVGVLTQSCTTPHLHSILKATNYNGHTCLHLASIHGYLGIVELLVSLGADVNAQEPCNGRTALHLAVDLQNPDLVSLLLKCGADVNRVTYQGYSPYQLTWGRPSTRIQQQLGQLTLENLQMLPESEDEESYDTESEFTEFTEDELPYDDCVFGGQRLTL

T4: NR1H2 203-460 Hormone_recep (domain begin residue: 203, domain end residue: 460), P55055
T4 chain: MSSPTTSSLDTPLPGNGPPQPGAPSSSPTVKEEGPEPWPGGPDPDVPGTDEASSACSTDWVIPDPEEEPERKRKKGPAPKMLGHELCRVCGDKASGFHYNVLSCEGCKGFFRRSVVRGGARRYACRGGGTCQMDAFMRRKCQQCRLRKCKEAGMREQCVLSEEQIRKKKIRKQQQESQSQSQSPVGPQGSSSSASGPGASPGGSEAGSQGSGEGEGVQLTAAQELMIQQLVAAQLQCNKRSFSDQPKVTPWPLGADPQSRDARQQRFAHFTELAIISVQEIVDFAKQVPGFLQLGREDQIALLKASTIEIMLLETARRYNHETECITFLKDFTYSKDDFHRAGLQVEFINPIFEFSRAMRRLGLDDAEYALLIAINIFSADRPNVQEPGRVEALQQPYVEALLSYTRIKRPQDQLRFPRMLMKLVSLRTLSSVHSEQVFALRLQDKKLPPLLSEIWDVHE

T5: NR1H3 204-447 Hormone_recep (domain begin residue: 204, domain end residue: 447), Q13133
T5 chain: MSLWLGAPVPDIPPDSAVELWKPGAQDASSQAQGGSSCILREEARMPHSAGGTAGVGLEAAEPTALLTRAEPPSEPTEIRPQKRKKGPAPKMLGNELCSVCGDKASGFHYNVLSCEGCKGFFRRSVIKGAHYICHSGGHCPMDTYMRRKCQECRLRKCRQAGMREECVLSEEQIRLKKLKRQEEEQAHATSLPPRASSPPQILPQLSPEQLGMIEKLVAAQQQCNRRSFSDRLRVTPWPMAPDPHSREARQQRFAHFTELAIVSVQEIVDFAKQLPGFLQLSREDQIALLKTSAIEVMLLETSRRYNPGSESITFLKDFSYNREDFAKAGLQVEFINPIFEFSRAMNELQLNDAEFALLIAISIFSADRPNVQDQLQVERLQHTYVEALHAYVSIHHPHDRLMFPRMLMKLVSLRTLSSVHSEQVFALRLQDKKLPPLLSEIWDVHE

T6: ZGPAT 120-268 zf-CCCH+TUDOR (domain begin residue: 120, domain end residue: 268), Q8N5A5
T6 chain: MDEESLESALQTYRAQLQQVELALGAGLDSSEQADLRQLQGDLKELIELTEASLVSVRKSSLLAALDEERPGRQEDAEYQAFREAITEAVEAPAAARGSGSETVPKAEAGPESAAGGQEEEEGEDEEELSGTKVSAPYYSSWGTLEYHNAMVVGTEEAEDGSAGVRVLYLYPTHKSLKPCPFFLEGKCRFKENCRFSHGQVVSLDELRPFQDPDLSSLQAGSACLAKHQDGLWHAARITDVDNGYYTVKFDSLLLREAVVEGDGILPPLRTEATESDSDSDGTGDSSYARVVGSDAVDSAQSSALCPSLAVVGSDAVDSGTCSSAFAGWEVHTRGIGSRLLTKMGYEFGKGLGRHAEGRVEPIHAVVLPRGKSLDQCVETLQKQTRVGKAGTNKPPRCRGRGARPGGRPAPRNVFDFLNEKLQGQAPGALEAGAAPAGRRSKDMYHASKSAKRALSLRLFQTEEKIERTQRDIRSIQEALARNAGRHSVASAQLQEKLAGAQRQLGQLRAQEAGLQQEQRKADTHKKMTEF

T7: NUP98 730-880 Nucleoporin2 (domain begin residue: 730, domain end residue: 880), P52948
T7 chain: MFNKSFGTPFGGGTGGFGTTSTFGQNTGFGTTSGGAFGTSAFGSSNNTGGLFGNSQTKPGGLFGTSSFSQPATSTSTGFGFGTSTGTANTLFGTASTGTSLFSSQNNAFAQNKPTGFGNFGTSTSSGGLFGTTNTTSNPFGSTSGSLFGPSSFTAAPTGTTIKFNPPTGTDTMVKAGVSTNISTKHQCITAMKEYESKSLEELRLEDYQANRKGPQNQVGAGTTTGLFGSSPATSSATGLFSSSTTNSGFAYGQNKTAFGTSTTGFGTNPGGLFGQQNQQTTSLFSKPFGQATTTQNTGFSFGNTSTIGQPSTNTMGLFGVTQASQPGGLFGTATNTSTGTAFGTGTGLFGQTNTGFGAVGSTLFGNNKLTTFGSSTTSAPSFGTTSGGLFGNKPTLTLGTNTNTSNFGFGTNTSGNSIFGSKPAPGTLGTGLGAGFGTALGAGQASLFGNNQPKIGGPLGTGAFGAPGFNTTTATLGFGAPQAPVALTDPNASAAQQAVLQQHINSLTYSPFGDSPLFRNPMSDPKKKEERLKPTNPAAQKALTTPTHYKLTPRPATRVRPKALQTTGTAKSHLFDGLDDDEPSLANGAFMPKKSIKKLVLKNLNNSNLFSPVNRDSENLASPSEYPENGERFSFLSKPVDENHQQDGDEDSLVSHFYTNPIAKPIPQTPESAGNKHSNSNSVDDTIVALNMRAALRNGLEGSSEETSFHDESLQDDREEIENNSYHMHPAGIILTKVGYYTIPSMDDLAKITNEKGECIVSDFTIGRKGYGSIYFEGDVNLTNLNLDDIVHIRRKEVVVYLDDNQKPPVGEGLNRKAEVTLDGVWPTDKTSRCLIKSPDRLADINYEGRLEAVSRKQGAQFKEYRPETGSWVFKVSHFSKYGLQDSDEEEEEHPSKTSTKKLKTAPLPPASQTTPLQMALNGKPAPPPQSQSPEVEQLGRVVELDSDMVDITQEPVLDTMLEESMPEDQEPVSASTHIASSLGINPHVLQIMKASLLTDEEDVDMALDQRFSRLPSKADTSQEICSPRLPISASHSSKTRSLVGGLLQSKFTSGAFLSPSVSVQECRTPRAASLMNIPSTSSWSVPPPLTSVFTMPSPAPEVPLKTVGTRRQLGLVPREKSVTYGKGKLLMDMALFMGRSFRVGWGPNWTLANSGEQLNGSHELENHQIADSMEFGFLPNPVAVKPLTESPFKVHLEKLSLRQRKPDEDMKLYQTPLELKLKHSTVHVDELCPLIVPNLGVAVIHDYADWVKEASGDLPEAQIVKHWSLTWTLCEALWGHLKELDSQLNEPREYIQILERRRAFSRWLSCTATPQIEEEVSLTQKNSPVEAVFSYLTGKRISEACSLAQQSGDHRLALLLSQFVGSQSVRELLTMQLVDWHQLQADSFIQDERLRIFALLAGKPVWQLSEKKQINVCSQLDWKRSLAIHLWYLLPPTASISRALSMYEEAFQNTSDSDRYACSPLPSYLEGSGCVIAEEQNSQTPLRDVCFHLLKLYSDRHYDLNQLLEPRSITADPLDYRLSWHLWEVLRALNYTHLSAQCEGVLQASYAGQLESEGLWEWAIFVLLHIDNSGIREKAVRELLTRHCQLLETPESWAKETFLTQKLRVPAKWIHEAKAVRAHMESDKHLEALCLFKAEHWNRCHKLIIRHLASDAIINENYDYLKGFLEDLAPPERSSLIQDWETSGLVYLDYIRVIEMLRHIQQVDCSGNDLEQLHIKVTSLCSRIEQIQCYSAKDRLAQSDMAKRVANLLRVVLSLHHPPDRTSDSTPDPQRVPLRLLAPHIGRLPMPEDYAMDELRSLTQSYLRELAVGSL


molecular target: MSH6 89-203 PWWP (domain begin residue: 89, domain end residue: 203), P52701; experiment: phage ELISA signal ratio (GST-PRM binding over GST background); higher = stronger binding of peptide-phage to the PRM
Sequence (P52701 whole entry, the tested form may be a part): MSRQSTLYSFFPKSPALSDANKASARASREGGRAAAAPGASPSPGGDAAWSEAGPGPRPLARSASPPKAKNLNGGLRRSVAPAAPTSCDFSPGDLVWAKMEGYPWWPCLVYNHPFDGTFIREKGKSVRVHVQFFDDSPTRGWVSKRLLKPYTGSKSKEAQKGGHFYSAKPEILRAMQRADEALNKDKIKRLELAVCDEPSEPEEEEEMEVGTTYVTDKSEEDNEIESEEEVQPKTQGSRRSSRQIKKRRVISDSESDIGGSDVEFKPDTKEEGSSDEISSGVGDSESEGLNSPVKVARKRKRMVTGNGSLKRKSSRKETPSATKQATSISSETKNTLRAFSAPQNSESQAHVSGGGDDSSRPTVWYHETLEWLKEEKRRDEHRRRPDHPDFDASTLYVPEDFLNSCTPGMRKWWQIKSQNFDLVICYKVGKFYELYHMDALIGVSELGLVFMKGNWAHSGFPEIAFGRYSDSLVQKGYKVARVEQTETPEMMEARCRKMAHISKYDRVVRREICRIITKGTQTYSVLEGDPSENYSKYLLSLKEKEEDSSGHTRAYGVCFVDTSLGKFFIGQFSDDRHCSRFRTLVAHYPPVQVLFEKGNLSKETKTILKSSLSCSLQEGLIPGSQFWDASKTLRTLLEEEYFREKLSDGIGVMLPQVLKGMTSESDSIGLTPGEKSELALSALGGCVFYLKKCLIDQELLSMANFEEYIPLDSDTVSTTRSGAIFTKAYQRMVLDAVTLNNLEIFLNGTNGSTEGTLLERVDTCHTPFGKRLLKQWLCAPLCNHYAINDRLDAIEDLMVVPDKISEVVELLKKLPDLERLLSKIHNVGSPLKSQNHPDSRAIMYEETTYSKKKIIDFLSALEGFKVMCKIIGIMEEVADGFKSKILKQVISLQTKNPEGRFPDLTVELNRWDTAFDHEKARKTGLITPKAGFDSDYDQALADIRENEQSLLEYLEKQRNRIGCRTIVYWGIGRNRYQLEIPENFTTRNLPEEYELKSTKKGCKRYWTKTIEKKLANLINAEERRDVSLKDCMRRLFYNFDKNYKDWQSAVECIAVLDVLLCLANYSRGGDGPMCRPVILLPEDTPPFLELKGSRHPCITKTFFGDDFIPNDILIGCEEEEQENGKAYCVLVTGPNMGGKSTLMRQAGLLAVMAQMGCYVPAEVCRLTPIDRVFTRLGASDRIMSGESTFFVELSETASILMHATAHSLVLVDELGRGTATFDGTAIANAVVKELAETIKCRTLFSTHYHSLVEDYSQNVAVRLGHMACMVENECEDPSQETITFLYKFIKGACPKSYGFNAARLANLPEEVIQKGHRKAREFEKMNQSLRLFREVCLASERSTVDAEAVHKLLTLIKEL
Method in brief: (§1)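 Human peptide recognition domains were expressed in 96-well plates as fusions to the C-terminus of glutathione S-transferase (GST) and selected against an M13 phage library displaying randomized hexadecapeptides, cysteine-free and glycine-flanked, on the gene-8 major coat protein. Five selection rounds were run, and approximately 48 individual clones from rounds 4 and 5 were tested by phage ELISA. Each value is the ELISA signal on the GST-domain fusion divided by the signal on GST alone. Positive clones were sequenced.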

Binder	phage ELISA signal ratio
TSYDPWVMEGMTQVVA	6.43
DPMSDLFMHNPFVQEP	7.54
PMWDSVWDHLLTEPPE	5.84

molecular target: SETD1A 2-220 RRM_1 (domain begin residue: 2, domain end residue: 220), O15047; experiment: as above
Sequence (O15047 whole entry): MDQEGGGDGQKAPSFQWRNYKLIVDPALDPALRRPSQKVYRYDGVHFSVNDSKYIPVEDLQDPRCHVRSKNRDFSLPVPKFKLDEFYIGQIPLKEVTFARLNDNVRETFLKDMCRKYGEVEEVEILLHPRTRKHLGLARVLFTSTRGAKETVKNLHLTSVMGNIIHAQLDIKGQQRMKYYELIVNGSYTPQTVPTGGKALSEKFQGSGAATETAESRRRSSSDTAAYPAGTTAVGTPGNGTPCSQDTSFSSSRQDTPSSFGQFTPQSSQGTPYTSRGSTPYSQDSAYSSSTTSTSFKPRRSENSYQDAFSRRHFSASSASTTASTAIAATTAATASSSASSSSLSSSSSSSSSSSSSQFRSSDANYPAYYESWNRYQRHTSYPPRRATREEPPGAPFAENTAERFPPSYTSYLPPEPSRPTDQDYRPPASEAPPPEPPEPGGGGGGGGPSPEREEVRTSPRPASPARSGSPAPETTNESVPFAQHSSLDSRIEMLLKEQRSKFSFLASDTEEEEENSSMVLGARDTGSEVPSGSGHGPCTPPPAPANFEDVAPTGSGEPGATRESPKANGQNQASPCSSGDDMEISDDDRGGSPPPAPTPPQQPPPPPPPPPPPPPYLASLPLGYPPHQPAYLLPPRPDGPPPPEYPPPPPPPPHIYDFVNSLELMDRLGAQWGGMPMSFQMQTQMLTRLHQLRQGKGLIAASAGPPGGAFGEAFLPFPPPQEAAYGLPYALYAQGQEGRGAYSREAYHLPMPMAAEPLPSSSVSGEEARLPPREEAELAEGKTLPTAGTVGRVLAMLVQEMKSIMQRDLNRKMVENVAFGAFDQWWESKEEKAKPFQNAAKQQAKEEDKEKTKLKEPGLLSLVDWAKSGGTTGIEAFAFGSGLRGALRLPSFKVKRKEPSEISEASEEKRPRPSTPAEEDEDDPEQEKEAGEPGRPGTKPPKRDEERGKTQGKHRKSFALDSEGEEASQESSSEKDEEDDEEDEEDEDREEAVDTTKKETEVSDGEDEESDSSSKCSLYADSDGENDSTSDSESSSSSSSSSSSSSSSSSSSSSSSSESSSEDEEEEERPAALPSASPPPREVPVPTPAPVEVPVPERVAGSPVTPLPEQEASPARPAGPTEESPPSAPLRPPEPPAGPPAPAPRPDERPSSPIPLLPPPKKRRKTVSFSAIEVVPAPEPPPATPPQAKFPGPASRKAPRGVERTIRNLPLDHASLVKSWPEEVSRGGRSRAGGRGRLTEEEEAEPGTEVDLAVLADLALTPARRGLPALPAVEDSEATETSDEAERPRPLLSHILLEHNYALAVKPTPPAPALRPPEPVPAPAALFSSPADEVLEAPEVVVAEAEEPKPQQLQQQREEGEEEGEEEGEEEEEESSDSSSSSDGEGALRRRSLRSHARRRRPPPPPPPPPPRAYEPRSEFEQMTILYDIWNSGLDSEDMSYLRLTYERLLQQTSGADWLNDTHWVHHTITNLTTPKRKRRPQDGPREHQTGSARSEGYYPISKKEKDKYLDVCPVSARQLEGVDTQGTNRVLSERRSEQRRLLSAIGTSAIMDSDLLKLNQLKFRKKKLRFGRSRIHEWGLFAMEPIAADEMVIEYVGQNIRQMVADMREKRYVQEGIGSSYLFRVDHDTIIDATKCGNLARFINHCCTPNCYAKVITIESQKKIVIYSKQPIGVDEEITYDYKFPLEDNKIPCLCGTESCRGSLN
Method in brief: as §1

Binder	phage ELISA signal ratio
TSYDPWVMEGMTQVVA	7.68

Molecular target: T1, MYL6 4-151 EF-hand_6 (domain begin …
Experiment: as above
Method in brief: as §1

Binder	phage ELISA signal ratio
IFQYIVVQIGNTMYVI	9.03
QWWVFHVGDQMYWAYV	3.08

Molecular target: T2, MDM4 26-106 SWIB (domain begin residue: …
Experiment: as above
Method in brief: as §1

Binder	phage ELISA signal ratio
KDFSMWWVELKEVEVS	17.4
IEFMDYWDSLDWMQKV	14.7
AFWTHWQKLIPPEFQA	26.1
MPLFMDLWQDMMPTNY	17.9

Molecular target: T3, NFKBIA 70-282 EF-hand_6 (domain begin …
Experiment: as above
Method in brief: as §1

Binder	phage ELISA signal ratio
WVDEWTDVVQPMYYYD	18.3
YWEHSNELDYWVEFIA	5.67

Molecular target: T4, NR1H2 203-460 Hormone_recep (domain …
Experiment: as above
Method in brief: as §1

Binder	phage ELISA signal ratio
ESLWIIPSNAYWEQVM	17.3

Molecular target: T5, NR1H3 204-447 Hormone_recep (domain …
Experiment: as above
Method in brief: as §1

Binder	phage ELISA signal ratio
EYYPEWDFLWRHMQEP	8.56

Molecular target: T6, ZGPAT 120-268 zf-CCCH+TUDOR (domain …
Experiment: as above
Method in brief: as §1

Binder	phage ELISA signal ratio
DPMSDLFMHNPFVQEP	8.79

Molecular target: T7, NUP98 730-880 Nucleoporin2 (domain …
Experiment: as above
Method in brief: as §1

Binder	phage ELISA signal ratio
YWEHSNELDYWVEFIA	16.9
